Here are results for 26 compounds from PubChem BioAssay AID624169 (The Scripps Research Institute Molecular Screening Center, 2012).

Hit rate of the full screen: of about 360,000 compounds, about 2,400 (0.67%) were called active. For the sample, actives were picked, then their nearest neighbours and some compounds at random. A number with no mark means an inactive call.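 The calls were made as follows: active = activation above a run cutoff, the mean activation of all tested compounds plus 3 SD (cut at about 14% in these data); inactive = the rest.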

For this assay, the target named is 5-hydroxytryptamine receptor 2A (Mus musculus) (UniProt P35363). Put plainly: mouse Htr2a agonists via beta-arrestin recruitment, primary screen, cell-based, luminescence (AID 624169).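 Also: 0% = plate median of compound wells and 100% = 30 µM serotonin.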 Conditions: CHO-K1 mHTR2A beta-arrestin complementation, at 7.6 µM, active compounds read high, percent of 30 µM serotonin response. On the technique in general: Activated receptors often draw arrestin, which recruitment assays turn into a signal.
5-hydroxytryptamine receptor 2A (Mus musculus), sequence (P35363 whole entry, looked up): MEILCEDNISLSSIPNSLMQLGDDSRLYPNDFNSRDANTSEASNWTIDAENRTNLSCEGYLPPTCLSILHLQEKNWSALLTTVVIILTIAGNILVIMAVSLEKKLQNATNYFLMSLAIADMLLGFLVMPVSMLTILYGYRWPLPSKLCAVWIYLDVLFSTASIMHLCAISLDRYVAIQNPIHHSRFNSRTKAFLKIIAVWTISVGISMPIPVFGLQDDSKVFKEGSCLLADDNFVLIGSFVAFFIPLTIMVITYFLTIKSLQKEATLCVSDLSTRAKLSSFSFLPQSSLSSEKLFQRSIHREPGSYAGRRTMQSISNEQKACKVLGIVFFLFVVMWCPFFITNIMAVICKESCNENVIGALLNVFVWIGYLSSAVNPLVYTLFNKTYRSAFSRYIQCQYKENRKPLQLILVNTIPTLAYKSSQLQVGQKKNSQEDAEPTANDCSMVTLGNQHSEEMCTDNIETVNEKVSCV
As to `O=C(CN1CCOCC1)N1CCCc2c1c(=O)oc1ccc(OCc3ccccc3)cc21`, the activation was -4.24%.
Then `CCCCN(C(=O)COc1ccc(NC(C)=O)cc1)C1CCS(=O)(=O)C1` (stereo unspecified), with -2.25%.
Then `O=C(Nc1ccc2sc3ccccc3c(=O)c2c1)c1ccccc1Cl`, with -3.04%; and `CN1CCC(=O)N([C@H](CO)Cc2ccccc2)CC1`, with -5.13%.
With `CCCCCC(O)(CCN1CCCCC1)c1ccccc1` (stereo unspecified), the activation is -1.22%.
Then `Cc1cc(NC(=O)CSCc2ccccc2C)no1`, with -1.07%.
Then `Cc1ccc(CN2CCN(/N=C/c3ccco3)CC2)c(C)c1`, with -2.05%.
Then `CC[C@@H](C)[C@H](NC(=O)CCc1c(C)c2cc3c4c(oc3c(C)c2oc1=O)CCCC4)C(=O)O`, with 6.8%; and `COc1ccc(C2c3[nH]c4ccccc4c3C[C@H]3C(=O)N(CC(C)C)CC(=O)N23)c(OC)c1` (stereo partly specified), with 26.6% (active).
Regarding `Cc1oc2nc(SCC(=O)NCc3cccnc3)nc(N)c2c1C`, the activation is 0.74%.
In the case of `CN(c1ccccc1)S(=O)(=O)c1ccc(C(=O)N2CCN(c3ccccc3Cl)CC2)cc1`, the activation was -7.83%.
Consider `O=C(Cc1ccsc1)N1CCN(S(=O)(=O)c2cc(C(F)(F)F)cc(C(F)(F)F)c2)CC1`, for which the activation is 16.3% (active).
With `C=C1c2c(Cl)ccc(O)c2C(O)=C2C(=O)[C@]3(O)C(O)=C(C(N)=O)C(=O)[C@@H](N(C)C)[C@@H]3[C@@H](O)C12` (stereo partly specified), the activation was -1.23%.
Then `CC(Nc1ccccc1)c1cccnc1` (stereo unspecified), with 18.4% (active); and `Cc1cccc(-n2c(Cc3cc(=O)[nH]c(=O)[nH]3)nnc2SCC(=O)Nc2cccc(C(F)(F)F)c2)c1`, with 3.15%.
Then `O=C(NCc1ccco1)c1cnn2c(C(F)(F)F)cc(-c3ccco3)nc12`, with 0.02%; and `O=C(CSc1nn(-c2ccc(F)cc2)c(=S)s1)NC1CCS(=O)(=O)C1` (stereo unspecified), with -0.71%.
Then `CC(C)(C)Oc1ccccc1Nc1nc(NCCO)nc(N2CCCC2)n1`, with 23.9% (active).
With `COc1ccccc1C(=O)NC(CCSC)C(=O)N1CCN(C(C)=O)CC1` (stereo unspecified), the activation is -3.47%.
Then `CCn1c(SCC(=O)N/N=C/c2ccccc2OCC(=O)O)nnc1-c1ccc(C(C)(C)C)cc1`, with 6.89%.
Then `O=C(NCc1ccccc1)c1ccc(CNc2c(N3CCCC3)c(=O)c2=O)cc1`, with -2.51%.
Then `Cc1cccc(NC(=O)CSc2nnc(NC(=O)CN3CCOCC3)s2)c1`, with 4.08%.
Regarding `O=C(OCC(=O)N1CCN(C(=O)c2ccco2)CC1)c1c(Cl)cccc1Cl`, the activation was -3.04%.
Then `CC(C)(C)C(=O)OCc1nc(-c2ccc(O)c(O)c2)cs1`, with 14.9% (active).
Then `O=C(c1ccc(NS(=O)(=O)c2ccc3[nH]c(=O)[nH]c3c2)cc1)N1CCCCC1`, with 2.95%; and `CC1(Cc2ccccc2C#N)C(=O)Nc2ccc(-c3ccc4[nH]ccc4c3)cc21` (stereo unspecified), with -1.29%.
